# Screening data: PubChem BioAssay, The Scripps Research Institute Molecular Screening Center
# MITF primary = blocks human microphthalmia-associated transcription factor | AlphaScreen MITF homodimerization, bead proximity signal | 650,000 compounds, 0.91% hits | inhibition, % at 2.6 µM; in the data active = inhibition above about 50%
# FBW7 activator = human FBW7 E3 ligase activation, primary screen. Q969H0. AlphaScreen FBW7–phospho-cyclin E peptide binding, activator screen. normalized activity (activation), % at 26.1 µM. 650,000 compounds, 0.13% hits. AID 1259310; in the data active = normalized activity above about 1.9%;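 note: purified mutant Fbw7 with reduced substrate affinity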
# TEAD-YAP block = TEAD-YAP interaction inhibition; HEK-TIYL cells, TEAD-Gal4/YAP UAS-luciferase luminescence; inhibition, % at 9.12 µM; 640,000 compounds, 1.4% hits; AID 1259422; in the data active = inhibition above about 32%
# GPR151 ag = activators of human GPR151 | activation, % at 11.2 µM | 650,000 compounds, 1% hits | PathHunter beta-arrestin GPR151 cells, luminescence | AID 1508602 | Q8TDV0; in the data active = activation above about 4.9%
# Target sequence (Q8TDV0 whole entry, looked up): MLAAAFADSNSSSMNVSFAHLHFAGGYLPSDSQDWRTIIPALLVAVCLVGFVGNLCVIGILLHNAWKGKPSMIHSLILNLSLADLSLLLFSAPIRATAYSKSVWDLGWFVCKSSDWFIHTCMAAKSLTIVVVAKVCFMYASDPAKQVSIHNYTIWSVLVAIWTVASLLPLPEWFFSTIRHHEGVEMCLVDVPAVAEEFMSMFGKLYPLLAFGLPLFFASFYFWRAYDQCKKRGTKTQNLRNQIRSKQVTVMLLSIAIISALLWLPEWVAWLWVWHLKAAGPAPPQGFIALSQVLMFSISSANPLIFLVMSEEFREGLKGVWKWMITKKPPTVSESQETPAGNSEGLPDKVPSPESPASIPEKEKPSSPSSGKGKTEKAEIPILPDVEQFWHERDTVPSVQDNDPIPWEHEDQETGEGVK
# MITF inh conf = human MITF inhibition, confirmation; 4,700 compounds, 16% hits; AlphaScreen MITF homodimerization, biotin/His-MITF beads; shares compounds with MITF primary; inhibition, % at 2.6 µM; AID 1259372;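 active = inhibition above a cutoff derived from the DMSO control wells, cut at about 28% in these data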;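 note: inhibitors lower the bead chemiluminescence by keeping MITF from dimerizing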
# AS interf DR = counter-screen: compounds optically interfering with AlphaScreen | shares compounds with MITF primary | 480 compounds, 6% hits | AlphaScreen optical interference counterscreen, cell-free | IC50, µM; call rule not given here
# AlphaScreen intf2 = counter-screen: compounds optically interfering with AlphaScreen | shares compounds with MITF primary | LysRS AlphaScreen counterscreen, signal interference, triplicate | inhibition, % at 2.6 µM | 4,700 compounds, 7.6% hits;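 active = inhibition above a cutoff derived from the DMSO control wells, cut at about 30% in these data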
# GPR151 confirm = confirmation of human GPR151 activators | GPR151 PathHunter beta-arrestin cells, luminescence, 90 min; % of EA-reagent control over plate median | activation, % at 11.2 µM | shares compounds with GPR151 ag | 6,700 tested, under 10 active;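 active = mean percent activation across replicates above the confirmation screen cutoff of 4.91%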
# GPR119 ag = counter-screen for GPR151 activators: effect on human GPR119; shares compounds with GPR151 ag; AID 1508611; activation, % at 11.2 µM; 6,700 compounds, 0.3% hits; GPR119 PathHunter beta-arrestin cells, luminescence, 90 min; 0 = compound-well median, 100 = enzyme-acceptor control;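 active = mean percent activation in the counterscreen above 29.09%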;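 note: counterscreen on off-target GPR119 to flag nonselective hits from the GPR151 activator screen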
# Numbers stand for hits; 0 = inactive; - = not tested or not shown; ! = not active in a repeat. Shown are actives, neighbours in structure and some others; about 3.5% of the full set was active somewhere.
SMILES,MITF primary,FBW7 activator,TEAD-YAP block,GPR151 ag,GPR151 confirm,GPR119 ag,others
COc1ccc(-n2nc(C(=O)NCC(=O)NCCCN3CCN(c4cccc(Cl)c4)CC3)c3ccccc3c2=O)cc1OC,0,0,0,4.9,0,0,
O=C(NC1CCCCCC1)c1ccc(NCC2CCCO2)c([N+](=O)[O-])c1 (configuration not stated),0,0,0,0,-,-,
N#Cc1nc(COc2ccccc2Cl)oc1NCCCn1ccnc1,96,0,0,18,0,0,MITF inh conf=0;AlphaScreen intf2=0
Cc1cc(O)c2c(c1)Cc1cccc(O)c1C2=O,116,0,0,5.4,0,0,MITF inh conf=115;AS interf DR=0;AlphaScreen intf2=0
CCOc1ccccc1CN1CCC(N2CCN(c3ccccc3)CC2)CC1,0,0,0,0,-,-,
Cc1ccc(S(=O)(=O)n2c(SCC(=O)Nc3ccc(Oc4ccccc4)cc3)nc3ccccc32)cc1,0,0,0,0,-,-,
COc1ccc(CCNc2nc(NC3CCC(O)CC3)nc3c2ncn3Cc2ccc(C(F)(F)F)cc2)cc1 (configuration not stated),0,0,36.2,5.9,0,36.6,
CCOC(=O)C1=C(c2ccccc2)NC(=S)NC1c1cccc(OC)c1O (configuration not stated),0,0,0,0,-,-,
O=C(c1ccncc1)N1CCN(Cc2cccnc2)CC1,68,0,0,9.0,0,0,MITF inh conf=0;AlphaScreen intf2=0
CN(C)CC(C)(O)c1ccc2c(c1)CN(Cc1ccc3c(c1)OCCO3)CCO2 (configuration not stated),0,0,0,4.9,0,0,
C=CCNCCOCCOc1ccc(OCC)cc1,51,0,0,6.0,0,0,MITF inh conf=49;AS interf DR=0;AlphaScreen intf2=0
CCn1ccnc1CN1CCN(Cc2cccc(OC)c2)C(CCO)C1 (configuration not stated),53,0,0,18,0,0,MITF inh conf=28;AS interf DR=0;AlphaScreen intf2=0
Oc1c(CN2CCN(c3cccc(C(F)(F)F)c3)CC2)cc(Cl)c2cccnc12,0,0,0,0,-,-,
O=C(COc1ncnc2ccc(Br)cc12)Nc1ccc(F)c([N+](=O)[O-])c1,0,0,0,5.2,0,0,
COc1ccc(C(NC(C)=O)c2cc(Cl)c3cccnc3c2O)cc1OC (configuration not stated),0,0,0,0,-,-,
Cc1ccc(/C=C2\C(=O)NC(=O)N(c3cccc(Br)c3)C2=O)cc1[N+](=O)[O-],0,0,0,5.1,0,0,
COc1ccc([N+](=O)[O-])cc1NC(=O)c1ccc(C)o1,0,0,0,9.7,0,0,
C=CCSc1nc2c(c(=O)[nH]1)C(c1ccc(C)o1)C1=C(CCCC1=O)N2 (configuration not stated),0,0,0,6.3,0,0,
S=C1NC2=C(C(c3ccc(Br)cc3)N1)N1CCC2CC1 (configuration not stated),0,0,0,5.7,0,0,
Fc1cccc(CN2CCCNCC2)c1,0,0,0,0,-,-,
Ic1ccc(OCCCNC2CCCC2)cc1,0,0,0,0,-,-,
COc1ccc(-c2cnnc(N3CCC(OCc4cccnc4)CC3)n2)cc1,0,0,0,0,-,-,
O=C(NCc1ccccc1F)c1cc2cc(Br)ccc2oc1=O,0,0,0,5.9,0,0,
O=C(CN1c2cccc3cccc(c23)S1(=O)=O)Nc1ccc(F)c(F)c1,0,0,0,0,-,-,
CCOc1ccccc1N(C)C(=O)c1nn(-c2ccc(OC)cc2)c(=O)c2ccccc12,0,0,0,0,-,-,
c1cnc2nc(SCc3cn4ccccc4n3)[nH]c2c1,68,0,0,6.8,0,0,MITF inh conf=0;AlphaScreen intf2=0
O=C(COc1ccc(C(=O)N2CCN(CCc3ccccc3)CC2)cc1)C1CC1,0,0,0,5.1,0,0,
O=C(COc1ccccc1)NCCc1cn2ccsc2n1,0,0,0,5.0,0,0,
